# Columns and labels:
# Assay type in all cases: functional
# [1] = molecular target: Solute carrier family 2, facilitated glucose transporter member 1 (Homo sapiens) (UniProt P11166); assay: ST_JUDE_LEISH: Cytotoxicity at 2uM final concentration against transgenic Leishmania Mexicana promastigotes LmGLUT1 that are glucose transport deficient and complemented with the human glucose transporter GLUT1. Activity is measured by DNA content using SYBR green in vitro
# [2] = molecular target: Hexose transporter 1 (Plasmodium falciparum) (UniProt O97467); assay: ST_JUDE_LEISH: Cytotoxicity at 2uM final concentration against transgenic Leishmania Mexicana promastigotes LmPfHT that are glucose transport deficient and complemented with the Plasmodium falciparum hexose transporter. Activity is measured by DNA content using SYBR green in vitro
# [3] = molecular target: Glucose transporter (Leishmania mexicana) (UniProt O61059); assay: ST_JUDE_LEISH: Cytotoxicity at 2uM final concentration against transgenic Leishmania Mexicana promastigotes LmGT2 that are glucose transport deficient and complemented with the L. Mexicana glucose transporter 2. Activity is measured by DNA content using SYBR green in vitro
# Chain of Solute carrier family 2, facilitated glucose transporter member 1 (Homo sapiens) (P11166 whole entry): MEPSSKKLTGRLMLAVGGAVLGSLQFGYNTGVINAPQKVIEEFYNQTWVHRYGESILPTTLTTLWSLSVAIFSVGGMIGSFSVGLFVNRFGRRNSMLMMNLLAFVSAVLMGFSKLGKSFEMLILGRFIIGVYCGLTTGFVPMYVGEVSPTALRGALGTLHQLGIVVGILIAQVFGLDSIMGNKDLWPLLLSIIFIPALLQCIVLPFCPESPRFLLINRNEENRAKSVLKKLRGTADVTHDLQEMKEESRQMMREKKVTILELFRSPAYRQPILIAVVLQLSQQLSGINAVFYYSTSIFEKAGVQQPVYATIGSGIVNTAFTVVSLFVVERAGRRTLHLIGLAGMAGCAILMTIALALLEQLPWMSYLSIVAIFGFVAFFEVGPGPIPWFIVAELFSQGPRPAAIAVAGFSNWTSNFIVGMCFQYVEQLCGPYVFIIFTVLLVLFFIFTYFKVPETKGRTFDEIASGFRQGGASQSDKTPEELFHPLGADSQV
SMILES,inhibition [1] [%],inhibition [2] [%],inhibition [3] [%]
CSC1=NC(C)(C)CC2(CC(c3cccc(C)c3)c3cc(Cl)c(O)cc3O2)N1 (stereo not drawn),0.95,1,0.47
COc1cc(NC(=O)Nc2ccc(Br)cc2C(=O)Nc2ccc(Br)cc2)cc(OC)c1OC,5.51,4.2,5.3
NC(=O)c1cccc(C(=O)Nc2cccc(-c3cccc(-c4nc5ccccc5[nH]4)c3)c2)c1,5.87,5.18,4.03
COc1ccccc1C1CCN(C2CCC(NC(=O)c3cc4cc(C(C)C)ccc4[nH]3)CC2)CC1 (stereo not drawn),-0.19,0.03,9.55
CS(=O)(=O)c1ccc(OCCCN(Cc2ccccc2C(F)(F)F)c2ccc(C#N)c(C(F)(F)F)c2)cc1,1.51,3.33,0.65
CCOC(=O)c1ccc(NC(=O)Nc2cccc(-c3ccc(-c4nc5cc(C(F)(F)F)ccc5[nH]4)cc3)c2)cc1,-0.08,1.53,0.3
CC1CN(c2cnn(Cc3ccc(NC(=O)Nc4ccc(F)cc4[N+](=O)[O-])cc3)c(=O)c2Cl)CC(C)N1 (stereo not drawn),2.34,1.28,2.58
COc1ccccc1N1CCN(CCCCNC(=O)c2ccc(NC(=O)c3ccc4ccccc4c3)cc2)CC1,0.49,1.01,-0.43
COc1ccc2nccc([C@@H](O)CN3CCC(NCc4ccc5cccc(O)c5n4)CC3)c2n1,5.63,11.5,0.77
Oc1ccc(CCNc2nc(NCCOc3cccc4ccccc34)nc(N3CCNCC3)n2)cc1,3.36,0.4,2.56
CCc1c(C(=O)NC2CCC(N3CCC(c4ccccc4OC)CC3)CC2)[nH]c2ccc(OC)cc12 (stereo not drawn),1.56,2.5,0.22

# Source: ChEMBL document CHEMBL3433997, “St. Jude Leishmania screening dataset” (2016)
